# Measured values as given in PMC11006913.
# Where a chain is given by its changes, count along the chain named.
# Assays:
# Experiment in all cases: PBM; 200 nM protein, PBS
# Settings in all cases: dsDNA, one strand shown
# [1] = target: CRX (Homo sapiens, UniProt O43186 26-111)
# [2] = target: T1, SIX6 (Homo sapiens, UniProt O95475 114-200, L167I)
# T1 sequence: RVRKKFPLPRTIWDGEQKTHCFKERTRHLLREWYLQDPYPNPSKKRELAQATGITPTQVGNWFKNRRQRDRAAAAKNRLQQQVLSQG
# [3] = target: T2, SIX6 (Homo sapiens, UniProt O95475 114-200, L143V)
# T2 sequence: T1 sequence with L30V, I54L
# [4] = target: T3, SIX6 (Homo sapiens, UniProt O95475 114-200, H141N)
# T3 sequence: T1 sequence with H28N, I54L
# [5] = target: T4, SIX6 (Homo sapiens, UniProt O95475 114-200, T165P)
# T4 sequence: T1 sequence with T52P, I54L
# [6] = target: T5, SIX6 (Homo sapiens, UniProt O95475 114-200, L167M)
# T5 sequence: T1 sequence with I54M
# [7] = target: T6, SIX6 (Homo sapiens, UniProt O95475 114-200, L143M)
# T6 sequence: T1 sequence with L30M, I54L
# [8] = target: T7, SIX6 (Homo sapiens, UniProt O95475 114-200, L143I)
# T7 sequence: T1 sequence with L30I, I54L
# [9] = target: T8, SIX6 (Homo sapiens, UniProt O95475 114-200, T165G)
# T8 sequence: T1 sequence with T52G, I54L
# [10] = target: T9, SIX6 (Homo sapiens, UniProt O95475 114-200, T139Q)
# T9 sequence: T1 sequence with T26Q, I54L
# [11] = target: CRX (Homo sapiens, UniProt O43186 26-111, E42D)
# [12] = target: T10, SIX6 (Homo sapiens, UniProt O95475 114-200, T165A)
# T10 sequence: T1 sequence with T52A, I54L
# [13] = target: T11, SIX6 (Homo sapiens, UniProt O95475 114-200, L167V)
# T11 sequence: T1 sequence with I54V
# [14] = target: T12, SIX6 (Homo sapiens, UniProt O95475 114-200)
# T12 sequence: T1 sequence with I54L
# [15] = target: T13, SIX6 (Homo sapiens, UniProt O95475 114-200, T165I)
# T13 sequence: T1 sequence with T52I, I54L
# [16] = target: CRX (Homo sapiens, UniProt O43186 26-111, R41L)
# [17] = target: HOXA7 (Homo sapiens, UniProt P31268 116-202)
# [18] = target: HOXA7 (Homo sapiens, UniProt P31268 116-202, W177C)
# [19] = target: T14, VENTX (Homo sapiens, UniProt O95231 78-163, R121Q)
# T14 sequence: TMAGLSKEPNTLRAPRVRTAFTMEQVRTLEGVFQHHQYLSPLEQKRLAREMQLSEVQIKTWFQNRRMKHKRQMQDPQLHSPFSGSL
# [20] = target: T15, VENTX (Homo sapiens, UniProt O95231 78-163, Y115F)
# T15 sequence: T14 sequence with Y38F, Q44R
# [21] = target: PITX2 (Homo sapiens, UniProt Q99697 72-157)
# [22] = target: HOXB9 (Homo sapiens, UniProt P17482 171-250, T197M)
# [23] = target: HOXA4 (Homo sapiens, UniProt Q00056 201-287, W262R)
# [24] = target: HOXA4 (Homo sapiens, UniProt Q00056 201-287, R217L)
# [25] = target: HOXB9 (Homo sapiens, UniProt P17482 171-250)
# [26] = target: HOXA4 (Homo sapiens, UniProt Q00056 201-287)
# [27] = target: HOXB9 (Homo sapiens, UniProt P17482 171-250, R186Q)
# [28] = target: HOXA4 (Homo sapiens, UniProt Q00056 201-287, W262F)
# Chain of HOXA4 (Homo sapiens, UniProt Q00056 201-287, W262F) (Q00056 201-287 W262F): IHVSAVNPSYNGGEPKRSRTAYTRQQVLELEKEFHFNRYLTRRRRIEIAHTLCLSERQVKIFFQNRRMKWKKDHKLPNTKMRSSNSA
# Chain of CRX (Homo sapiens, UniProt O43186 26-111, E42D) (O43186 26-111 E42D): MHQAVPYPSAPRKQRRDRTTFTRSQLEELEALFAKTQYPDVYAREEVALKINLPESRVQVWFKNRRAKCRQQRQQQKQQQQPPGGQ
# Chain of CRX (Homo sapiens, UniProt O43186 26-111, R41L) (O43186 26-111 R41L): as the sequence (O43186 26-111 E42D) above, with R16L, D17E counted along it
# Chain of CRX (Homo sapiens, UniProt O43186 26-111) (O43186 26-111): as the sequence (O43186 26-111 E42D) above, with D17E counted along it
# Chain of HOXB9 (Homo sapiens, UniProt P17482 171-250, R186Q) (P17482 171-250 R186Q): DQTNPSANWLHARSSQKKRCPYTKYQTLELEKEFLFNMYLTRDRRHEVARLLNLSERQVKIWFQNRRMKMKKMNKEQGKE
# Chain of HOXA7 (Homo sapiens, UniProt P31268 116-202, W177C) (P31268 116-202 W177C): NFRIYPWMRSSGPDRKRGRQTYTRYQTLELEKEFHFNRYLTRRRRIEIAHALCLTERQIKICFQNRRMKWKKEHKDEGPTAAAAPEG
# Chain of HOXA4 (Homo sapiens, UniProt Q00056 201-287) (Q00056 201-287): as the sequence (Q00056 201-287 W262F) above, with F62W counted along it
# Chain of HOXB9 (Homo sapiens, UniProt P17482 171-250) (P17482 171-250): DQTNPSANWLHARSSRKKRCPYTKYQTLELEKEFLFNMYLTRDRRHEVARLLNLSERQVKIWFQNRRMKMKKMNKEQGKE
# Chain of HOXA7 (Homo sapiens, UniProt P31268 116-202) (P31268 116-202): as the sequence (P31268 116-202 W177C) above, with C62W counted along it
# Chain of HOXA4 (Homo sapiens, UniProt Q00056 201-287, W262R) (Q00056 201-287 W262R): as the sequence (Q00056 201-287 W262F) above, with F62R counted along it
# Chain of HOXA4 (Homo sapiens, UniProt Q00056 201-287, R217L) (Q00056 201-287 R217L): as the sequence (Q00056 201-287 W262F) above, with R17L, F62W counted along it
# Chain of HOXB9 (Homo sapiens, UniProt P17482 171-250, T197M) (P17482 171-250 T197M): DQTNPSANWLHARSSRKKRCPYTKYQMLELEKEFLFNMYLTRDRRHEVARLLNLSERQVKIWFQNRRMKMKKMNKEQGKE
sequence,measurement,setting,value
AGGTGCCC,binding signal,[1],"8.39 upbm affinity estimate (log intensity, higher = more binding, comparable within an allelic series)"
same,binding signal,[2],"8.91 upbm affinity estimate (log intensity, higher = more binding, comparable within an allelic series)"
same,binding signal,[3],"8.83 upbm affinity estimate (log intensity, higher = more binding, comparable within an allelic series)"
same,binding signal,[4],"8.91 upbm affinity estimate (log intensity, higher = more binding, comparable within an allelic series)"
same,binding signal,[5],"8.95 upbm affinity estimate (log intensity, higher = more binding, comparable within an allelic series)"
same,binding signal,[6],"8.85 upbm affinity estimate (log intensity, higher = more binding, comparable within an allelic series)"
same,binding signal,[7],"8.84 upbm affinity estimate (log intensity, higher = more binding, comparable within an allelic series)"
same,binding signal,[8],"8.86 upbm affinity estimate (log intensity, higher = more binding, comparable within an allelic series)"
same,binding signal,[9],"8.89 upbm affinity estimate (log intensity, higher = more binding, comparable within an allelic series)"
same,binding signal,[10],"8.92 upbm affinity estimate (log intensity, higher = more binding, comparable within an allelic series)"
same,binding signal,[11],"8.38 upbm affinity estimate (log intensity, higher = more binding, comparable within an allelic series)"
same,binding signal,[12],"8.85 upbm affinity estimate (log intensity, higher = more binding, comparable within an allelic series)"
same,binding signal,[13],"8.9 upbm affinity estimate (log intensity, higher = more binding, comparable within an allelic series)"
same,binding signal,[14],"8.78 upbm affinity estimate (log intensity, higher = more binding, comparable within an allelic series)"
same,binding signal,[15],"8.87 upbm affinity estimate (log intensity, higher = more binding, comparable within an allelic series)"
same,binding signal,[16],"8.35 upbm affinity estimate (log intensity, higher = more binding, comparable within an allelic series)"
GACCGACA,binding signal,[1],"8.43 upbm affinity estimate (log intensity, higher = more binding, comparable within an allelic series)"
same,binding signal,[17],"8.51 upbm affinity estimate (log intensity, higher = more binding, comparable within an allelic series)"
same,binding signal,[11],"8.36 upbm affinity estimate (log intensity, higher = more binding, comparable within an allelic series)"
same,binding signal,[18],"8.57 upbm affinity estimate (log intensity, higher = more binding, comparable within an allelic series)"
same,binding signal,[16],"8.31 upbm affinity estimate (log intensity, higher = more binding, comparable within an allelic series)"
AATTCTGA,binding signal,[1],"10 upbm affinity estimate (log intensity, higher = more binding, comparable within an allelic series)"
ATAATCTG,binding signal,[1],"13 upbm affinity estimate (log intensity, higher = more binding, comparable within an allelic series)"
same,binding signal,[19],"9.97 upbm affinity estimate (log intensity, higher = more binding, comparable within an allelic series)"
same,binding signal,[20],"10.1 upbm affinity estimate (log intensity, higher = more binding, comparable within an allelic series)"
same,binding signal,[11],"13 upbm affinity estimate (log intensity, higher = more binding, comparable within an allelic series)"
same,binding signal,[16],"13 upbm affinity estimate (log intensity, higher = more binding, comparable within an allelic series)"
CAGATTAA,binding signal,[1],"13.1 upbm affinity estimate (log intensity, higher = more binding, comparable within an allelic series)"
same,binding signal,[19],"10.7 upbm affinity estimate (log intensity, higher = more binding, comparable within an allelic series)"
same,binding signal,[20],"10.7 upbm affinity estimate (log intensity, higher = more binding, comparable within an allelic series)"
same,binding signal,[11],"13.1 upbm affinity estimate (log intensity, higher = more binding, comparable within an allelic series)"
same,binding signal,[21],"12.5 upbm affinity estimate (log intensity, higher = more binding, comparable within an allelic series)"
CACGCCCC,binding signal,[1],"8.24 upbm affinity estimate (log intensity, higher = more binding, comparable within an allelic series)"
same,binding signal,[22],"8.49 upbm affinity estimate (log intensity, higher = more binding, comparable within an allelic series)"
same,binding signal,[2],"9.05 upbm affinity estimate (log intensity, higher = more binding, comparable within an allelic series)"
same,binding signal,[23],"9.84 upbm affinity estimate (log intensity, higher = more binding, comparable within an allelic series)"
same,binding signal,[3],"8.92 upbm affinity estimate (log intensity, higher = more binding, comparable within an allelic series)"
same,binding signal,[4],"9.05 upbm affinity estimate (log intensity, higher = more binding, comparable within an allelic series)"
same,binding signal,[5],"8.95 upbm affinity estimate (log intensity, higher = more binding, comparable within an allelic series)"
same,binding signal,[6],"8.99 upbm affinity estimate (log intensity, higher = more binding, comparable within an allelic series)"
same,binding signal,[7],"9.02 upbm affinity estimate (log intensity, higher = more binding, comparable within an allelic series)"
same,binding signal,[8],"8.94 upbm affinity estimate (log intensity, higher = more binding, comparable within an allelic series)"
same,binding signal,[9],"9.18 upbm affinity estimate (log intensity, higher = more binding, comparable within an allelic series)"
same,binding signal,[24],"9.86 upbm affinity estimate (log intensity, higher = more binding, comparable within an allelic series)"
same,binding signal,[25],"8.48 upbm affinity estimate (log intensity, higher = more binding, comparable within an allelic series)"
same,binding signal,[10],"9.14 upbm affinity estimate (log intensity, higher = more binding, comparable within an allelic series)"
same,binding signal,[11],"8.24 upbm affinity estimate (log intensity, higher = more binding, comparable within an allelic series)"
same,binding signal,[12],"9.17 upbm affinity estimate (log intensity, higher = more binding, comparable within an allelic series)"
same,binding signal,[26],"9.74 upbm affinity estimate (log intensity, higher = more binding, comparable within an allelic series)"
same,binding signal,[13],"8.99 upbm affinity estimate (log intensity, higher = more binding, comparable within an allelic series)"
same,binding signal,[14],"9.08 upbm affinity estimate (log intensity, higher = more binding, comparable within an allelic series)"
same,binding signal,[15],"9.05 upbm affinity estimate (log intensity, higher = more binding, comparable within an allelic series)"
same,binding signal,[27],"8.47 upbm affinity estimate (log intensity, higher = more binding, comparable within an allelic series)"
same,binding signal,[16],"8.33 upbm affinity estimate (log intensity, higher = more binding, comparable within an allelic series)"
same,binding signal,[28],"9.99 upbm affinity estimate (log intensity, higher = more binding, comparable within an allelic series)"
